How the values were obtained:
Details in all cases: concentration: 1 μM, replicates: in singlicate; n = 1
[1] = system: RPS6KA4(Kin.Dom.1-N-terminal)
[2] = system: RPS6KA4(Kin.Dom.2-C-terminal)
[3] = system: RPS6KA5(Kin.Dom.1-N-terminal)
[4] = system: RPS6KA5(Kin.Dom.2-C-terminal)
[5] = system: T1, RSK1(Kin.Dom.1-N-terminal)
T1 construct: gene RPS6KA1

[6] = system: T2, RSK1(Kin.Dom.2-C-terminal)
T2 construct: gene RPS6KA1

[7] = system: T3, RSK2(Kin.Dom.1-N-terminal)
T3 construct: gene RPS6KA3

[8] = system: T4, RSK2(Kin.Dom.2-C-terminal)
T4 construct: gene RPS6KA3

[9] = system: T5, RSK3(Kin.Dom.1-N-terminal)
T5 construct: gene RPS6KA2

[10] = system: T6, RSK3(Kin.Dom.2-C-terminal)
T6 construct: gene RPS6KA2

[11] = system: T7, RSK4(Kin.Dom.1-N-terminal)
T7 construct: gene RPS6KA6

[12] = system: T8, RSK4(Kin.Dom.2-C-terminal)
T8 construct: gene RPS6KA6

S6K1 = system: S6K1
SBK1 = system: SBK1
SGK2 = system: SGK2
SGK3 = system: SGK3
SGK = system: SGK
SIK2 = system: SIK2
SIK = system: SIK
SLK = system: SLK
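Further: KINOMEscan kinase panel screen.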

SMILES	%Inh [1] [%]	%Inh [2] [%]	%Inh [3] [%]	%Inh [4] [%]	%Inh [5] [%]	%Inh [6] [%]	%Inh [7] [%]	%Inh [8] [%]	%Inh [9] [%]	%Inh [10] [%]	%Inh [11] [%]	%Inh [12] [%]	%Inh (S6K1) [%]	%Inh (SBK1) [%]	%Inh (SGK2) [%]	%Inh (SGK3) [%]	%Inh (SGK) [%]	%Inh (SIK2) [%]	%Inh (SIK) [%]	%Inh (SLK) [%]
CCOc1nccc(-c2c(-c3ccc(F)cc3)ncn2C2CCNCC2)n1 [SB-249175]	8	32	100	0	16	20	52	39	17	20	41	83	16	46	34	12	29	4	2	71
CN(C)c1ncnc2nc[nH]c12 [SKF-31736]	1	0	0	11	0	0	39	0	0	0	28	8	29	0	23	0	14	0	0	0
CCNc1nccc(-c2c(-c3ccc(F)cc3)ncn2C2CCN(C)CC2)n1	0	0	0	8	5	50	9	15	6	10	13	64	0	0	5	0	14	8	0	13
Cn1cc(-c2ccc3c(c2)CCN3C(=O)Cc2cc(F)cc(C(F)(F)F)c2)c2c(N)ncnc21 [GSK2635225]	0	0	23	6	1	5	0	19	19	0	0	0	9	7	0	8	1	0	0	41
CSc1ccc(NC2=C(c3ccc(Cl)cc3)C(=O)NC2=O)cc1 [SB-317658]	28	0	2	30	6	0	11	0	0	0	5	0	0	29	0	0	0	9	25	8
Cc1nn2c(=O)cc(N3CCO[C@H](C)C3)nc2n1Cc1cccc(Cl)c1Cl [GSK2373693]	18	39	19	24	0	4	10	5	26	4	0	0	4	89	1	0	0	0	0	4
COc1ccc(C2=C(Nc3cccc(O)c3)C(=O)NC2=O)cc1 [SB-390766]	0	0	2	0	32	0	24	96.4	3	21	0	20	17	8	11	9	0	0	0	27
COC(=O)Nc1nc2ccc(Oc3ccc(NC(=O)Nc4cc(C(F)(F)F)ccc4F)cc3)cc2[nH]1.Cl [GW654607]	15	0	0	0	0	13	0	35	12	0	0	16	21	17	8	5	0	0	0	85
Cc1ccccc1CC(=O)N1CCc2cc(-c3cn(C)c4ncnc(N)c34)ccc21 [GSK2603346]	11	0	20	0	0	4	0	6	24	0	28	10	19	23	2	0	0	0	0	48
Cc1ccc(O)cc1Nc1ccnc2cc(-c3ccc(CN4CCCCC4)o3)ccc12 [GW557777]	0	9	0	10	0	90.7	0	40	1	29	0	87	0	0	0	0	1	83	97.8	34
CCNC(=O)/C=C/c1n[nH]c2cc(Sc3ccccc3C(=O)NC)ccc12	8	21	4	0	24	15	8	0	8	34	17	24	18	0	0	46	0	55	44	23
CC(C)(C)c1ccc(C(=O)Nc2cn3cc(-n4ccnc4)ccc3n2)cc1	0	22	10	31	0	0	25	0	0	0	29	0	8	0	11	60	2	10	9	6
Cc1cccc(Nc2nc(NCCN)ncc2C(N)=O)c1 [GSK1292139]	12	0	0	29	20	31	46	7	18	1	21	23	14	72	0	8	9	52	19	32
COc1ccc(NC(=O)c2ccoc2)cc1-c1ccc(C(=O)NCC2CC2)cc1 [GW810437]	18	0	4	8	0	21	22	0	0	27	8	0	9	48	0	19	25	0	0	0
COc1ccc(C)c(Nc2ccnc(Nc3ccc(-c4cnc[nH]4)cc3)n2)c1.Cl [GW784041]	26	5	8	10	0	1	0	3	1	6	0	0	0	0	0	12	0	71	28	70
Fc1cc(Cl)ccc1Nc1ccnc2cc(-c3ccc(CN4CCOCC4)o3)ccc12 [GW560109]	35	0	9	0	6	28	14	44	100	0	0	90.3	26	37	6	0	0	100	97.4	32
Cc1ccc(NC(=O)c2ccc(Cl)c(Cl)c2)cc1-c1ccc(C(=O)Nc2ccncc2)cc1 [GSK1398460]	25	0	15	0	24	2	0	22	7	9	0	23	0	15	0	14	0	9	8	29
CN(C)CCOc1ccc(-c2cc(-c3ccc(Cl)c(O)c3)c(-c3ccncc3)[nH]2)cc1.Cl.Cl [SB-684387]	0	23	0	33	10	23	3	8	4	0	0	25	6	12	10	20	24	27	4	98
CNc1nccc(-c2ccc3c(N)n[nH]c3c2)n1 [GSK2206003]	3	91.8	19	63	22	22	38	0	14	5	59	24	0	36	6	38	36	9	0	69
COC(=O)Nc1nc2cc(Oc3ccc(NC(=O)Nc4cccc(SC)c4)cc3)ccc2[nH]1.Cl [GW697999]	3	0	15	0	0	0	0	4	7	0	0	0	9	0	0	8	11	0	0	33
